Assay outcomes as filed in PubChem BioAssay.
This is one part of a sample in which hits are shown more often than they occur.
ER stress death = protection against thapsigargin ER stress killing – CSM14.1 cells, ATP luminescence, primary screen | CSM14.1 thapsigargin ER stress survival | relative survival (cellular ATP), % at 15 µg/mL (by protocol) | 48,000 tested, 0.33% active | AID 1010, 2008;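 active = survival measured by cellular ATP above 50% at 15 µg/ml in the first screen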;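 also: cell death triggered by about 15 µM thapsigargin; ATP read 24 h after thapsigargin was added; plate controls were thapsigargin with DMSO for no effect and DMSO without thapsigargin for full effect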
Active calls of the source: *.

SMILES	ER stress death
COc1ccc(CN2CCN(C(=O)c3ccccc3OC)CC2)cc1OCc1ccccc1	17
COc1cc(C2Nc3ccccc3NC3=C2C(=O)CC(c2ccc(Cl)cc2)C3)cc(OC)c1OC (configuration not stated)	-1
COc1ccc(OC)c(/C=N/NC(=O)Cn2cnc3ccccc32)c1	2
O=C1C(=O)N(c2cccnc2)C(c2cccc(F)c2)/C1=C(\O)c1ccc(Cl)cc1 (configuration not stated)	8
Cc1cc(Cl)cc(C)c1OCCCCCCn1ccnc1	55*
CN(C)c1ccc(C2Nc3ccc(C(=O)c4ccccc4)cc3NC3=C2C(=O)CCC3)cc1 (configuration not stated)	97*
CC1CC(Nc2ccccc2)c2ccccc2N1C(=O)c1ccccc1 (configuration not stated)	0
COc1ccc(C2Nc3ccccc3NC3=C2C(=O)CC(c2ccccc2)C3)cc1Br (configuration not stated)	29
COc1ccc(C2Nc3ccccc3C(=O)N2c2ccccc2)cc1CN1C(=O)c2ccccc2C1=O (configuration not stated)	5
Cc1c(Cl)c([N+](=O)[O-])nn1CC(=O)N1CCN(C)CC1	5
CCOc1cc(C2Nc3ccccc3NC3=C2C(=O)CC(c2ccc(OC)cc2)C3)ccc1OC(=O)C1CC1 (configuration not stated)	2
Cc1cc(C)c(OCCCCn2ccnc2)c(C)c1	-4
COc1ccc(N(Cc2ccc(C(=O)NC3CCCCC3)cc2)S(=O)(=O)c2ccccc2)cc1	9
O=C(Nc1ncc(Cc2ccccc2)s1)c1ccccc1[N+](=O)[O-]	6
COc1ccc(C2CC(=O)C3=C(C2)Nc2ccccc2NC3c2cccc(Br)c2)cc1 (configuration not stated)	25
COc1cc(OC)c(OC)cc1CN1CCN(C(=O)c2ccc(OC)c(OC)c2)CC1	2
CCOC(=O)c1c(NC(=S)NC(=O)c2ccccc2)sc2c1CC(C(C)C)OC2 (configuration not stated)	16
COc1ccc(OC)c(/C=C2\C(=O)N(c3cccc(C(=O)O)c3)N=C2C)c1	6
O=C(c1ccc([N+](=O)[O-])cc1)N1CCN(Cc2cccc(Oc3ccccc3)c2)CC1	69*
Cc1ccc(C(=O)Nc2ccc(S(=O)(=O)N3CCCC3)cc2)cc1	0
COc1cc([N+](=O)[O-])cc(/C=C2/C(=O)NC(=O)N(c3ccc(C)cc3)C2=O)c1O	8
COc1ccc(C2CC(=O)C3=C(C2)Nc2ccccc2NC3c2cc(OC)c(OC)cc2Br)cc1 (configuration not stated)	4
COc1ccc(C2CC(=O)C3=C(C2)Nc2ccccc2NC3c2cccc(F)c2)cc1OC (configuration not stated)	2
O=C1c2ccc([N+](=O)[O-])cc2C(=O)N1c1cccnc1	2
CCCCn1c(-c2ccccc2)nc2ccccc21	-3
SMILES	ER stress death
CCc1cc2c(N3CCN(Cc4ccc(Cl)cc4Cl)CC3)ncnc2s1	98*
COc1cc([N+](=O)[O-])ccc1-c1ccc(/C=C2/SC(=S)N(c3ccccc3)C2=O)o1	1
COc1ccc(NC(=O)C(=O)N/N=C/c2cccc(OC)c2OC)cc1	9
Cc1cc(Cl)ccc1NC(=O)CSCc1cccc(Br)c1	0
CC1(O)CC(=O)C(C(=O)c2ccccc2)C(c2ccc([N+](=O)[O-])cc2)C1C(=O)c1ccccc1 (configuration not stated)	-3
Cc1ccc(C2(c3ccc(C)cc3)CC2C(=O)Nc2cccnc2)cc1 (configuration not stated)	78*
O=C(Nc1cccc(Br)c1)c1cccs1	5
CSc1ccc(C2Nc3ccccc3NC3=C2C(=O)CC(c2ccccc2)C3)cc1 (configuration not stated)	91*
COC(=O)c1ccc(/C=C2\SC(=S)N(c3cccc(C(F)(F)F)c3)C2=O)cc1	17
CC1=C(C(=O)Nc2ccccc2)C(c2ccccc2Br)NC(=O)N1 (configuration not stated)	9
COC(=O)CN(c1ccc(OC)cc1)S(C)(=O)=O	4
COc1ccc(C2CC(=O)C3=C(C2)Nc2ccccc2NC3c2c(F)cccc2F)cc1 (configuration not stated)	5
CSc1ccc(C2Nc3ccccc3NC3=C2C(=O)CC(c2ccc4c(c2)OCO4)C3)cc1 (configuration not stated)	-3
COc1ccc(C2CC(=O)C3=C(C2)Nc2ccccc2NC3c2ccc(F)c(Br)c2)cc1 (configuration not stated)	15
COc1ccc(C2CC(=O)C3=C(C2)Nc2ccccc2NC3c2ccc(C)cc2)cc1 (configuration not stated)	-3
CCOc1cc(C2Nc3ccccc3NC3=C2C(=O)CC(c2ccc(OC)cc2)C3)cc(Cl)c1O (configuration not stated)	112*
CCCC(=O)Nc1ccc(NC(=O)COc2ccc3ccccc3c2)cc1	5
CCOc1ccc(C(=O)Nc2cccc(-c3nc4ccccc4s3)c2)cc1	4
O=C(Nc1ccc(O)c(-c2nc3ccccc3s2)c1)c1cc([N+](=O)[O-])ccc1Cl	60*
O=C(NN1CCOCC1)c1ccc([N+](=O)[O-])cc1[N+](=O)[O-]	9
COCC(=O)Nc1cc(Cl)ccc1C	4
